Laboratory results from PubChem BioAssay AID504766 (The Scripps Research Institute Molecular Screening Center, 2011).
In all, about 340,000 compounds went through this assay and about 3,400 (1%) were called active. For the sample, actives were picked, then their nearest neighbours and some compounds at random. Unmarked numbers belong to inactive results.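 The calls were made as follows: active = inhibition above the mean over all tested compounds plus 3 SD (cut at about 4.2% in these data); inactive = the rest.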

biological target: Nuclear receptor subfamily 0 group B member 1 (Homo sapiens) (UniProt P51843); experiment: DAX1 (NR0B1) inhibitors, primary screen, cell-based, HEK293, Gal4-DAX1, luciferase luminescence (AID 504766); conditions: HEK293 Gal4-DAX1 luciferase reporter, at 6.75 µM, active compounds read high;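 also: 0% = DAX1-transfected cells with DMSO and 100% = empty-vector control cells with DMSO; inhibition shows as a rise in luminescence from relieved DAX1 repression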
Sequence (P51843 207-470 limits assumed): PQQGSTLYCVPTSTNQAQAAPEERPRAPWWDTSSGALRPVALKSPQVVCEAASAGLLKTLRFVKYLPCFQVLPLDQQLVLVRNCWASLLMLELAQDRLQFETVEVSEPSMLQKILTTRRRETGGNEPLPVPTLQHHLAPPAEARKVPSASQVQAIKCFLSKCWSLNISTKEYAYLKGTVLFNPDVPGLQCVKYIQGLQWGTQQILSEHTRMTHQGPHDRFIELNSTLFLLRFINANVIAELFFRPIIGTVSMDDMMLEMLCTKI

Compared with `COc1cc(NC(=O)CSc2nnc3ccc(-c4ccncc4)nn23)cc(OC)c1`, `COc1ccc(CCNC(=O)CSc2nnc3ccc(-c4ccncc4)nn23)cc1` is higher in inhibition: 0.29% for the first, 2.31% for the second.

Compared with `Cc1nc2ccccc2nc1CC(O)(c1ccccc1)c1ccccc1`, `CCOC(=O)c1cc(-c2sc(NC(=O)c3ccccc3)nc2C)n(Cc2ccccc2)n1` is lower in inhibition: 1.49% for the first, -1.03% for the second.

Going from `COc1ccc(CN2C(=O)C(CC(=O)NCc3cccc4ccccc34)CC(C(=O)N3CCOCC3)=C2C)cc1` (configuration not stated) to `COc1ccc(CN2C(=O)C(CC(=O)NCCCCc3ccccc3)CC(C(=O)N3CCOCC3)=C2C)cc1` (configuration not stated), the inhibition falls from 0.04% to -0.84%.

Going from `CC(Sc1ccc(S(=O)(=O)N2CCN(C)CC2)cn1)C(=O)NC1CCCC(C)C1C` (configuration not stated) to `O=C(CN1CCCSc2ccccc21)N1CCN(S(=O)(=O)c2ccccc2)CC1`, the inhibition falls from 0.86% to 0.49%.

First: C[C@H]1Cn2cnc(C(=O)N[C@H](C)c3ccccc3)c2C(=O)N1
Second: Cn1nnc(NC(=S)NC(=O)c2ccccc2)n1
The inhibition of the first is higher: 1.52% for the first, 0.45% for the second.

Compared with `CCOC(=O)C(=Cc1ccccc1)C(=O)c1ccccc1`, `O=C(Nc1cccc(C(=O)O)c1)/C(=C\c1ccccc1)NC(=O)c1ccc(Br)o1` is higher in inhibition: -1.17% for the first, 1.84% for the second.

Compared with `O=C(NCCCn1ccnc1)c1cc(Br)c(Br)s1`, `O=C(NCCCn1ccnc1)c1ccccc1F` is lower in inhibition: 2.56% for the first, 1.27% for the second.

Going from `O=C(NC1CCCCCCC1)c1cccs1` to `O=C(NC1CCCCC1)c1cc(C2CC2)on1`, the inhibition rises from 0.85% to 1.17%.

Going from `O=NN(CCCl)C(=O)NCCc1cccc[n+]1[O-]` to `O=C(NCCc1cccc(F)c1)C1CC(O)CN1C(=O)Nc1ccccc1` (configuration not stated), the inhibition rises from 0.77% to 0.98%.

Going from `CN(C)C(CNC(=O)c1cc(Br)c(Br)s1)c1ccco1` (configuration not stated) to `CC(C)CNS(=O)(=O)c1ccc(C(=O)Nc2ccc3c(c2)OCO3)cc1`, the inhibition rises from -0.16% to 0.58%.

Compared with `O=C1[C@H]2[C@@H](c3ccc(C(F)(F)F)cc3)N[C@]3(CCCN(Cc4ccc(Cl)cc4)C3=O)[C@H]2C(=O)N1Cc1ccccc1`, `Cc1ccc([C@H]2N[C@]3(CCCN(CC4CCCCC4)C3=O)[C@H]3C(=O)N(Cc4ccccc4)C(=O)[C@@H]23)cc1` is higher in inhibition: -0.84% for the first, -0.61% for the second.

First: Cc1ccc(Cc2c(-c3ccc(C)cc3)nc3c4ccccc4ccn23)cc1
Second: Cc1ccc(S(=O)(=O)N2C[C@H]3C(=O)C[C@@H](c4cccc5ccccc45)N(S(=O)(=O)c4ccc(C)cc4)[C@H]3C[C@H]2c2ccc(Cl)cc2)cc1
The inhibition of the first is higher: 0.53% for the first, -0.08% for the second.

Going from `O=C(CN1C(=O)NC2(CCc3ccccc32)C1=O)NC1CCCCC1` (configuration not stated) to `CC1CCCCC12NC(=O)N(CC(=O)N1CCN(c3ccccc3)CC1)C2=O` (configuration not stated), the inhibition rises from -0.26% to 1.67%.

First: N#Cc1c(C(F)(F)F)cc(-c2ccccc2)nc1SCC(=O)N1CCOCC1
Second: Cc1cc(C(F)(F)F)c(C#N)c(SCC(=O)NC2CC2)n1
The inhibition of the first is lower: -0.64% for the first, -0.39% for the second.

First: Cc1ccc(C(=O)N[C@H](C(=O)N2CCN(c3ncccn3)CC2)C(C)C)cc1
Second: Cc1ccc(C(=O)NC(C)C(c2cccs2)N2CCOCC2)cc1C (configuration not stated)
The inhibition of the first is higher: 1.36% for the first, 0.43% for the second.

First: CC1(C2CC2)NC(=O)N(CC(=O)N2CCN(c3ccccc3F)CC2)C1=O (configuration not stated)
Second: O=C(CN1CCCSc2ccccc21)N1CCN(S(=O)(=O)c2cccc(F)c2)CC1
The inhibition of the first is lower: -0.4% for the first, -0.31% for the second.

First: COc1cc(C)c(CN2CCN(C(=O)CCC(=O)c3ccc(C)s3)CC2)cc1OC
Second: COc1ccccc1N1CCN(C(=O)C(=O)N/N=C/c2ccccc2F)CC1
The inhibition of the first is higher: 0.95% for the first, -0.62% for the second.

First: COC(=O)C[C@H]1C[C@@H]2c3cc(N(C)C)ccc3O[C@@H]2[C@H](CO)O1
Second: COc1ccc(NC(=O)CN(C)C(=O)c2cc(C)oc2C)cc1
The inhibition of the first is higher: 1.14% for the first, -0.29% for the second.

Going from `Cc1cc(C)c2c(=O)n3c(nc2c1)C(CC(C)C)NC(=O)c1cc2ccccc2cc1-3` (configuration not stated) to `Cc1cc(C)nc(NC(=O)c2cccc([N+](=O)[O-])c2)c1`, the inhibition falls from 0.81% to 0.73%.

Compared with `COc1ccc(C=C2CCC3C(CCCC34OCCO4)C2=O)cc1` (configuration not stated), `COc1ccc(C(=O)NC(=S)NC2CCCCC2)cc1` is lower in inhibition: 1.37% for the first, 1.16% for the second.

First: CCCCCCNC(=O)O[C@]12C[C@@H](C(=O)OC)[C@@H](C(=O)OC)C[C@@]1(O)CN(S(=O)(=O)c1ccc(C)cc1)C2
Second: CCOc1ccc(NS(=O)(=O)c2ccc(C(=O)NCC3CCCO3)cc2)cc1 (configuration not stated)
The inhibition of the first is lower: 0.26% for the first, 0.78% for the second.

First: O=S1(=O)CCN(C2CCCCCCCCCCC2)CC1
Second: CC(Sc1nnnn1C1CCCCC1)C(=O)O (configuration not stated)
The inhibition of the first is higher: -0.26% for the first, -0.46% for the second.

First: O=C(Nc1cccc([N+](=O)[O-])c1)c1ccc2c(c1)OCO2
Second: Cc1cccc(NC(=O)Nc2ccc3c(c2)OCO3)n1
The inhibition of the first is lower: 0.29% for the first, 3.3% for the second.

First: CC1=C(C(=O)N2CCOCC2)CC(CC(=O)NCc2ccco2)C(=O)N1Cc1ccc(F)cc1 (configuration not stated)
Second: CC1=C(C(=O)N(C)C)CC(CC(=O)NCCN2CCOCC2)C(=O)N1Cc1ccccc1 (configuration not stated)
The inhibition of the first is higher: 1.82% for the first, 0.86% for the second.

Going from `C/C(=N\NC(=S)NC1CCCCC1)c1ccc(C)o1` to `Cc1nnc(SCC(=O)NC(=O)NC2CCCC2)n1N`, the inhibition falls from 0.98% to -0.17%.

Compared with `O=C(C1CCC1)N1CCN(c2ccccc2)CC1`, `COc1ccccc1NC(=S)N1CCN(c2ccc(F)cc2)CC1` is lower in inhibition: 0.59% for the first, 0.5% for the second.

Going from `O=C(CCC(=O)c1cccs1)Nc1nc2ccccc2s1` to `CC(C)CC(=O)N/C(N)=N/c1nc2ccccc2s1`, the inhibition rises from 0.63% to 0.77%.

First: Cc1cccc(C(=O)C(O)(c2ccccc2)C2CCCCC2=O)c1 (configuration not stated)
Second: CCOC(=O)C[C@H]1c2ccc(C(F)(F)F)cc2S(=O)(=O)N1c1ccccc1
The inhibition of the first is lower: 0.38% for the first, 0.49% for the second.

First: Cc1cc(C)cc(C(=O)NC(=S)Nc2ccc3[nH]c(=O)[nH]c3c2)c1
Second: COc1cc2[nH]c(=S)n(Cc3ccc(F)cc3)c(=O)c2cc1OC
The inhibition of the first is lower: -1.15% for the first, -0.72% for the second.

Compared with `O=C(OCC(=O)N1CCCCCC1)c1cccc(Cl)c1Cl`, `COc1ccc(Cn2c(=S)[nH]c3cc(C(=O)N4CCCCC4)ccc3c2=O)cc1` is lower in inhibition: 3.82% for the first, -0.61% for the second.

Compared with `O=C(CSc1ncn[nH]1)Nc1nc2c(F)c(F)c(F)cc2s1`, `CC(=O)c1sc(N/N=C/c2ccc(C(C)C)cc2)nc1C` is lower in inhibition: 0.83% for the first, 0.37% for the second.

First: CCCOC(=O)c1ccc(N2C(=O)c3ccccc3C2=O)cc1
Second: C/C(COc1ccccc1)=N\NC(=O)c1nnn(-c2nonc2N)c1-c1ccc(C)cc1
The inhibition of the first is lower: -0.27% for the first, 1.15% for the second.

Compared with `CC1(C)CC(=O)C=C(c2ccccc2CO)C1=O`, `COc1ccccc1-c1n[nH]nc1C1=CC(=O)CC(C)(C)C1` is higher in inhibition: 0.81% for the first, 1.58% for the second.

First: NC(=S)NN=Cc1ccc(OC(=O)COc2cc(Cl)c(Cl)cc2Cl)cn1
Second: Cc1cccc(C(=O)OCC(=O)Nc2sccc2C(N)=O)c1C
The inhibition of the first is lower: -2.71% for the first, 0.47% for the second.

Going from `COCOCCn1cc(CN2CCS(=O)(=O)N(Cc3ccc(-c4ccc(OC)cc4)cc3)C(CC(C)C)C2=O)nn1` (configuration not stated) to `CC(C)CCOc1ccc(C(=O)Nc2cc(S(=O)(=O)N3CCOCC3)ccc2N2CCOCC2)cc1`, the inhibition rises from -0.18% to 1.57%.

Going from `CC1CN(C(=S)Nc2ccccc2F)CC(C)O1` (configuration not stated) to `c1cnn(-c2cc(N3CCOCC3)ncn2)c1`, the inhibition rises from -0.08% to 0.28%.

Work on `O=[N+]([O-])c1cccc(/C=N/Nc2ncc(Br)cn2)c1` yielded an inhibition of 3.56%.

For `O=C(CSc1nnc2ccc(-c3ccncc3)nn12)N1CCCCC1`, the inhibition was 4.62% (active).
In the case of `O=C(NCCCn1ccnc1)c1cc(-c2ccccc2)on1`, the inhibition is reported as 4.72% (active).
In the case of `O=C(NC1CCCC1)c1cc(-c2ccccc2)on1`, the inhibition is reported as 5.49% (active).
`N#Cc1c(C(F)(F)F)cc(-c2ccc(Cl)cc2)nc1SCC(=O)O` was tested, and the inhibition was 4.58% (active).
With `COC(=O)c1sc(SC)c(S(=O)(=O)C(C)C)c1N/N=C(\C#N)S(=O)(=O)c1ccccn1` the inhibition was 4.53% (active).
With `O=C(Nc1ccc(C2CC2(Cl)Cl)cc1)c1cccc([N+](=O)[O-])c1` (configuration not stated) the inhibition was 4.49% (active).
In the case of `Cc1ccc(/C=N/NC(=S)NC2CCCCC2)o1`, the inhibition is reported as 4.44% (active).
With `NC(=O)C1CCCN(CC(=O)N2CCN(c3ccccc3)CC2)C1` (configuration not stated) the inhibition was 6.46% (active).
`CCC(=O)NC(=Nc1nc2ccccc2s1)NC(=O)CC` was tested, and the inhibition was 6.2% (active).
In the case of `Cc1cc2[nH]ncc2cc1NC(=S)NC(=O)c1ccccc1`, the inhibition is reported as 5.71% (active).
In the case of `C=CCSC(CC)(CC)C(N)=O`, the inhibition is reported as 4.43% (active).
`Cc1[nH]n(-c2ccccc2)c(=O)c1CCOC(=O)c1ccc(C(F)(F)F)cc1` was tested, and the inhibition was 5.49% (active).
In the case of `CNS(=O)(=O)c1ccc(NC(=O)Nc2ccc3c(c2)OCO3)cc1`, the inhibition is reported as 4.23% (active).
For `CC(Sc1nnnn1C)C(=O)NC(=O)NC1CCCCC1` (configuration not stated), the inhibition was 4.23% (active).
With `N#C/C=C1\Sc2ccccc2C(=O)N1CC(=O)N1CCN(S(=O)(=O)c2ccccc2)CC1` the inhibition was 4.84% (active).
`COc1c(N2CCN(C(=S)Nc3ccccc3F)C(C)C2)c(F)cc2c(=O)c(C(=O)O)cn(C3CC3)c12` (configuration not stated) was tested, and the inhibition was 4.24% (active).
`Fc1ccccc1/C=N/Nc1cc(N2CCCCC2)ncn1` was tested, and the inhibition was 9.97% (active).
In the case of `COc1ccc(Cn2c(=O)cc(C)[nH]c2=S)cc1`, the inhibition is reported as 4.43% (active).
In the case of `CC(C)c1ccc(C=NNc2ccc([N+](=O)[O-])cn2)cc1`, the inhibition is reported as 4.47% (active).
